sEH activator: activators of human soluble epoxide hydrolase; purified human sEH enzymatic activity, activator screen; AID 717; 91,000 compounds, 0.04% hits; activation, % at 2 µM; in the data active = activation above about 37%
sEH inh: inhibitors of human soluble epoxide hydrolase; P34913; recombinant human sEH enzymatic activity assay; inhibition, % at 2 µM; 91,000 compounds, 0.34% hits; AID 707; in the data active = inhibition above about 80%
Pyk2 oligo antag: Pyk2 (human) oligomerization antagonism. z-score (the deposit names both 25 µM and 10 µM). Q14289. 99,000 compounds, 0.83% hits. Q293 cells, Pyk2 FERM NanoBiT luminescence; hits give low values;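 active = Z-score of -3 or lower, scaled per plate to the spread of control and sample wells; inactive = z-score above -3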;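 also: negative z-score means lost luminescence so less FERM oligomerization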
Target sequence (Q14289 whole entry, looked up): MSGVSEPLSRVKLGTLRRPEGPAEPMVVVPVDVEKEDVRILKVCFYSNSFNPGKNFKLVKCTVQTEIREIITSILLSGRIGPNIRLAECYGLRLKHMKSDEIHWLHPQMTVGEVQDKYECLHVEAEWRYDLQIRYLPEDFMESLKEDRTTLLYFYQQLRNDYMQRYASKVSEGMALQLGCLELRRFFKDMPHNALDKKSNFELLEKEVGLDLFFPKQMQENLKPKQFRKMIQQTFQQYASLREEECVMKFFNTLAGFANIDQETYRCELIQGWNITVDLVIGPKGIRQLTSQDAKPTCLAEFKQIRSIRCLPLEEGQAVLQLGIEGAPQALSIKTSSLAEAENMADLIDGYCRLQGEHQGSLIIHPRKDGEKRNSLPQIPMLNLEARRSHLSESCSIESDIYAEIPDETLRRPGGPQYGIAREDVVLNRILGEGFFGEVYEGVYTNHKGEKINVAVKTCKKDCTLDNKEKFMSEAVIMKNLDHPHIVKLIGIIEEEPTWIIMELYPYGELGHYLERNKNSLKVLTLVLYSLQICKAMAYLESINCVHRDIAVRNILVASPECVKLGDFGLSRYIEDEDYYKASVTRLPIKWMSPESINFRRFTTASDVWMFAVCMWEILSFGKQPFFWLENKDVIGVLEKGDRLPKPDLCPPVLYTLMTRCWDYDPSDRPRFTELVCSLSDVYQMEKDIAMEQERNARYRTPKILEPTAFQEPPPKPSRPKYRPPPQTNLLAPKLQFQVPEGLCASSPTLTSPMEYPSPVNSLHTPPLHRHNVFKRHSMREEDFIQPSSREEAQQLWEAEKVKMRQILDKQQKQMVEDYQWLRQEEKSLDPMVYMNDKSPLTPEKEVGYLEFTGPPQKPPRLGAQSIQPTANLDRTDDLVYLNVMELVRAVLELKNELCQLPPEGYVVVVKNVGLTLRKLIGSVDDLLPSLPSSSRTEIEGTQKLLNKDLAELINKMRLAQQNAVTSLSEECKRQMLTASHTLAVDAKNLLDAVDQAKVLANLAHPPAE
PLK1 inh: PLK1 (human) kinase inhibition; AID 619; recombinant PLK1 kinase, TR-FRET peptide phosphorylation; 97,000 compounds, 0.53% hits; inhibition, % at 10 µM; P53350;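 active = inhibition of 50% or more in the single-concentration screen; inactive = inhibition below 50%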;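 also: 0% = DMSO max control and 100% = H-89 dihydrochloride min control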
PLK1 PBD inh: inhibitors of human Plk1 polo box domain binding; P53350; Plk1 PBD phosphopeptide binding, fluorescence polarization; inhibition, %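 (tested at about 20 µM)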; 97,000 compounds, 0.13% hits; in the data active = inhibition above about 34%, passing the limit was not always enough
* hit, by the source's call; . = no result given. A selection: hits, their analogues and other compounds. The true share with any hit is near 1.6%.

SMILES | sEH activator | sEH inh | Pyk2 oligo antag | PLK1 inh | PLK1 PBD inh
COc1cccc(C(=O)N(Cc2ccccc2)Cc2cc3cc4c(cc3[nH]c2=O)OCCO4)c1 | 2 | -3 | -3.3* | -7 | -17
CC(=O)NC(=S)Nc1ccc(NC(=O)COc2ccc(Cl)cc2Cl)cc1 | -82 | 82* | 3.8 | -10 | -12
COc1ccc(C2c3c(oc4ccccc4c3=O)C(=O)N2CCCN2CCOCC2)cc1 (stereo unspecified) | 24 | -24 | . | -7 | 14
Cc1nn(-c2ccc(F)cc2)c(Cl)c1/C=C(\CC(=O)O)c1nc2ccccc2s1 | 13 | -10 | 0.22 | -13 | 6
COc1ccc(OC)c(/C=N/NC(=O)c2cc(-c3ccc(C)o3)nc3ccccc23)c1 | . | . | -0.52 | . | .
O=C(NC(c1ccc(Cl)cc1)c1c(O)ccc2ccccc12)c1ccccc1 (stereo unspecified) | . | . | -2.9 | . | .
Cc1noc(C)c1CSc1nnc(-c2ccncc2)n1-c1cccc(Cl)c1C | . | . | -1.3 | . | .
O=C(Nc1ccc2c(c1)OCCO2)C1CCC1 | -1 | 3 | -0.31 | -8 | -16
CC(C)(C)n1nnnc1C(c1cccnc1)N(Cc1ccccc1)Cc1cccs1 (stereo unspecified) | 2 | 1 | -3.6* | -8 | 16
CCC(CC)NC(=O)COC(=O)c1ccc(OCC(=O)Nc2ccccc2OC)c(OC)c1 | -83 | 83* | 0.34 | -10 | -5
COc1ccccc1NC(=O)CSc1nnc(-c2ccccc2)o1 | . | . | . | 58* | -8
CCOc1ccc(Nc2nc(Cc3nnc(SCC(=O)c4ccc(C)c(C)c4)o3)cs2)cc1 | -1 | 1 | -0.69 | -4 | 8
O=C(NC(c1ccccc1)c1c(O)ccc2ccccc12)c1ccccc1Cl (stereo unspecified) | -6 | 6 | -3.3* | -2 | -33
CC(C)CC(C(=O)Nc1oc(-c2ccccc2)c(-c2ccccc2)c1C#N)N1C(=O)c2ccccc2C1=O (stereo unspecified) | 2 | 0 | -3.7* | -7 | 21
O=C(Cc1ccccc1[N+](=O)[O-])NCCSCc1c(F)cccc1Cl | -43 | 42 | -0.35 | -9 | 18
O=C(COC(=O)CCc1nc2ccccc2s1)Nc1cccc(S(=O)(=O)N2CCOCC2)c1 | 9 | -7 | 2 | -15 | -1
CCC(C)(C(=O)NC1CCCCC1)N(Cc1ccco1)C(=O)c1ccccn1 (stereo unspecified) | -4 | 5 | 0.87 | 0 | 15
COc1ccccc1OCC(=O)Nc1sc2c(c1C(=O)NCC1CCCO1)CCC2 (stereo unspecified) | -7 | 8 | -0.51 | -3 | -15
CCOC(=O)C1=C(C)NC(=O)C(C(N)=O)C1c1ccccc1 (stereo unspecified) | 37* | -41 | 0.72 | -5 | 13
O=C(CSc1nc2[nH]ncc2c(=O)[nH]1)NCc1ccc(F)cc1 | . | . | 0.03 | . | .
CC(C)C(=O)NC(c1ccccc1Cl)c1c(O)ccc2ccccc12 (stereo unspecified) | 14 | -16 | -3.8* | -11 | -33
CCC(=O)Nc1cccc(NC(=O)c2cccc([N+](=O)[O-])c2)c1 | -12 | 13 | 0.66 | -15 | -2
CC(C)CNC(=O)c1ccc(Cl)c(Cl)c1 | -6 | 4 | -0.7 | -9 | -2
O=C(Nc1cccc(F)c1)NC1CCCCC1 | -88 | 88* | -0.15 | -12 | -1
Cc1cc2nc(-c3ccc(SCC(=O)N4CCN(C(=O)c5ccco5)CC4)nc3)[nH]c2cc1C | -81 | 81* | -0.23 | 1 | 10
SMILES | sEH activator | sEH inh | Pyk2 oligo antag | PLK1 inh | PLK1 PBD inh
Cc1nc2ccc(NC(=O)c3ccc(S(=O)(=O)N4CCOCC4)cc3)cc2s1 | -44 | 43 | -0.25 | -4 | 0
COc1ccc(NC(=O)N2CCCC(c3nc(-c4ccc(C(C)C)cc4)no3)C2)cc1 (stereo unspecified) | -92 | 92* | -2.1 | -16 | 15
N#CCCn1c(C2CCCCC2)nc2ccccc21 | 5 | -3 | 0.43 | -2 | -1
COc1cc(C2c3c(-c4ccccc4)n[nH]c3C(=O)N2c2ccccc2)ccc1O (stereo unspecified) | -3 | 4 | -3.1* | 1 | 7
O=C(CCCCCN1C(=O)CCC1=O)Nc1ccc(Cl)c(C(F)(F)F)c1 | -53 | 52 | 0.13 | -14 | 27
Cc1ccc(Nc2c3c(nc4ncnn24)CCC3)cc1 | 5 | -2 | 0.92 | -2 | 10
Cc1noc(C)c1Cn1nc(C(=O)O)c2ccccc2c1=O | -1 | 0 | 0.25 | 51* | -16
Cc1ccc(N=Nc2c(N)[nH]n3c(=O)cc(-c4ccccc4)nc23)cc1 | 3 | -3 | -1.8 | -13 | -28
COc1ccc(N2CCN(C(c3ccccc3OC)c3nnnn3C3CCCC3)CC2)cc1 (stereo unspecified) | . | . | -2.9 | . | .
O=C(Nc1ccc2c(c1)N(Cc1ccccc1)C(=O)c1ccccc1S2)NC1CC1 | 1 | 2 | -3.1* | -1 | -8
COc1ccc(-c2nc(CS(=O)CC(=O)NCc3ccc(Cl)cc3)c(C)o2)cc1 (stereo unspecified) | . | . | . | 70* | -1
COC(=O)C1C(=O)NC(SC)=C(C#N)C1c1ccccc1F (stereo unspecified) | 4 | -4 | -0.7 | -9 | -8
Cc1cc(C)cc(NC(=O)N2CCC(c3nc4ccccc4o3)CC2)c1 | -17 | 18 | 1.5 | -7 | -18
CN1CCc2nc(SCC(=O)Nc3ccc(Cl)cc3)c(C#N)cc2C1 | 2 | 0 | 0.69 | 53* | -13
CCCCc1nc2n[nH]c(N)c2c2c1CCCC2 | -3 | 5 | -2 | 58* | -25
Cn1c(CSCc2ccc(Cl)cc2)nnc1SCC(=O)Nc1nccs1 | -4 | 7 | 0.39 | 13 | -4
Cc1ccc(NC(=O)NC2CCN(S(=O)(=O)c3ccc(F)cc3)CC2)cc1 | -84 | 85* | -0.62 | -1 | 15
CCCS(=O)(=O)N1CCC(C(=O)NCCCOCC)CC1 | . | . | 1.2 | -10 | 18
CC(=O)c1c(C)[nH]c(C(=O)NCc2ccccc2Cl)c1C | -85 | 85* | 0.07 | -6 | -8
N#Cc1ccccc1CN1C(=O)S/C(=C/c2cccn2-c2ccc(C(=O)O)cc2)C1=O | -3 | 5 | -3.2* | -16 | 12
Clc1ccc(CN2CCN(c3ncnc4scc(-c5cccs5)c34)CC2)cc1 | -3 | 3 | -1.9 | 62* | 0
CN(C)c1ccc(CNC23CC4CC(CC(C4)C2)C3)cc1 | 9 | -6 | . | 2 | -16
Cn1cnc2c1c(=O)n(CC(O)CO)c(=O)n2C (stereo unspecified) | 7 | -6 | -0.26 | -10 | -8
Cc1c(C(=O)Nc2ccc3c(c2)OCCO3)sc2nc(-c3ccccc3)cn12 | -5 | 6 | -3.6* | -5 | -9
CCOC(=O)c1ccc(Nc2ncnc3nc[nH]c23)cc1 | . | . | 0.19 | 68* | -38
CC1Cc2ccccc2N1C(=O)CSc1nnc(-c2ccccc2)c(-c2ccccc2)n1 (stereo unspecified) | -2 | 5 | -1.4 | -9 | -15
COc1cc(NC(=O)c2c3c(nc4ccccc24)CCC3)cc(OC)c1 | 6 | -2 | 0.03 | -6 | -12
O=C(CCN1CCN(c2ccc(Cl)cc2)CC1)Nc1nccs1 | -32 | 29 | 1.7 | 62* | 1
